Unmarked numbers belong to inactive results.
System: HCC1569
Test: H1.0 immunofluorescence intensity relative to DMSO (% of DMSO); higher = stronger H1.0 induction, active = 140 or more
Conditions: concentration: 10 µM; 24 h
In short: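 HCC1569 and TDF cells (800 per well, 384-well plates, RPMI with 10% FBS) were treated with compounds at 10 µM for 24 h at 37 °C, in triplicate. Cells were fixed in 3.7% formaldehyde and stained with a rabbit anti-H1.0 antibody, an AlexaFluor 647 secondary and DAPI; six fields per well were imaged at ×10. H1.0 nuclear intensity or cell number is expressed as percent of the plate DMSO control, taking the median of replicates. HCC1569 values were smoothed for positional effects.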
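Further: TDF is a line of transformed human dermal fibroblasts of mesenchymal origin.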

Compound	H1.0 immunofluorescence intensity
O=c1cc(N2CCOCC2)oc2c(-c3ccccc3)cccc12	155 (active)
CCCCCCCCCCCCCCCCCCOCC(COP(=O)([O-])OCC[N+](C)(C)C)OC (configuration not stated) [1-Octadecyl-2-methylglycero-3 PC]	101
CCCCCCCC/C=C\CCCCCCCC(N)=O [(9Z)-9-octadecenamide]	98.7
CCC12CCCN3CCc4c(n(c5ccccc45)C(O)(C(=O)OC)C1)C32 (configuration not stated) [Vincamine]	86.2
Nc1nc(=O)c2ncn(COCCO)c2[nH]1 [Acyclovir]	85.5
COc1cc(NC(C)CCCN)c2ncccc2c1 (configuration not stated) [Primaquine]	113
O=C1CC(=O)c2c(Cl)c(Cl)c(Cl)c(Cl)c21 [4,5,6,7-tetrachloro-1H-indene-1,3(2H)-dione]	99.1
O=c1cc(N2CCOCC2)oc2c1ccc1ccccc12 [NU 7026 - 2-(4-Morpholinyl)-4H-naphthol[1,2-b]pyran-4-one]	105
NNC(=O)c1ccncc1 [Isoniazid]	110
COc1cc2ncn(-c3cc(OCc4ccc(S(C)(=O)=O)cc4)c(C(N)=O)s3)c2cc1OC [Polo-like Kinase Inhibitor I]	112
O=c1cc(-c2ccc(O)cc2)oc2cc(OC3OC(CO)C(O)C(O)C3O)cc(O)c12 (configuration not stated) [Apigenin-7-glucoside]	91
CCN(CC)C(=O)c1ccc(Nc2nc(OCC3CCCCC3)c3[nH]cnc3n2)cc1 [Cdk2 Inhibitor IV,                 NU6140]	158 (active)

— the supplement of paper PMC7156485
